Experimental data published in PubChem BioAssay.
Calls of active or inactive are those of the source.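 Rule for the calls, unless noted: active = inhibition of the reporter signal at or above 50%; inactive = inhibition below 50%.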

Test: inhibitors of Sendai virus-induced IRF3 signaling, primary screen, TLR/RLR signaling modifier project, cell-based, Sendai virus stimulus, luciferase, 10K MLSCN set (AID 602276;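 active = inhibition at or above 50% at 10 µM; inactive = inhibition below 50%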;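 note: firefly luciferase from ISG56 promoter only with Renilla not read in this screen; 0% = Sendai virus plus DMSO and 100% = medium plus DMSO without virus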)
Conditions: HEK293 RL24 IRF3 luciferase reporter, at 10 µM, hits give high values

Compound | inhibition
c1ccc(OCCOc2ncnc3sccc23)cc1 | -2.1% (inactive)
CC(c1nnc(SCC(=O)Nc2sccc2C#N)n1-c1ccc(Cl)cc1)N(C)C (configuration not stated) | 17.6% (inactive)
CNC(=O)c1ccccc1NC(=O)c1c(O)c2c([nH]c1=O)CCCC2 | 4.16% (inactive)
O=C(C1CCC1)N1CCc2cc(S(=O)(=O)Nc3ccc4c(c3)OCO4)ccc21 | 7.48% (inactive)
Cc1c(C(=O)OC(C)C)[nH]c2c1C(=O)CCC2 | -15.8% (inactive)
Cc1nc(-c2cnn(-c3ccccc3)c2)c2cc(C)oc2n1 | 10.4% (inactive)
COc1ccc(OC(C)C(=O)N2CC(C)OC(C)C2)cc1 (configuration not stated) | 14.1% (inactive)

Test: inhibitors of poly I:C-induced TLR3 signaling, primary screen, cell-based, poly I:C stimulus, luciferase, 10K MLSCN set (AID 602277)
Conditions: HEK293-TLR3 RL24 IRF3 luciferase reporter, at 10 µM, hits give high values

Compound | inhibition
CCSc1nc2c(c(=O)n(C)c(=O)n2C)n1Cc1ccc(Cl)cc1 | 4.67% (inactive)
COc1ccccc1N1CCN(C(=O)c2oc3cc(C)c(C)cc3c2C)CC1 | 15% (inactive)
CC(C)CCNC(=O)NC(=O)CSc1nnc(-c2ccccc2Br)o1 | 20.3% (inactive)
C=CCSc1ncccc1C(=O)O | -3.04% (inactive)
CC1CCc2nc(NC(=O)CN3CCN(Cc4ccc5c(c4)OCO5)CC3)sc2C1 (configuration not stated) | 10.6% (inactive)
CC(=O)CC(=O)Nc1ccccc1NC(C)=O | 15% (inactive)
CC(C)OC(=O)CSc1nnc(Cc2ccccc2)n1Cc1ccco1 | 6.75% (inactive)
O=C(NCCN1CCCC1)C1COc2ccccc2O1 (configuration not stated) | 11.8% (inactive)
COC(=O)c1ccc2c(=O)n(Cc3ccco3)c(SCC(=O)Nc3ccc(C)c(Cl)c3)nc2c1 | 28.2% (inactive)
CCC1(CC)C(=O)C(C)(C)C(=O)OC1c1cccs1 (configuration not stated) | 19.6% (inactive)
CCOc1ccc(OCC)c2sc(C)nc12 | -8.47% (inactive)
CC(=O)Nc1cccc(-c2nnc(-c3ccccc3)o2)c1 | -134% (inactive)
CCOC(=O)C1=C(C)NC(=O)C(C#N)C1c1ccco1 (configuration not stated) | 20.3% (inactive)
O=C1CN=C(Nc2cccc(C(F)(F)F)c2)N1C1CCCC1 | -11.6% (inactive)
COc1ccc(-c2nnc3ccc(SC(C(C)=O)C(C)=O)nn23)cc1OC | 13.4% (inactive)
CSc1nnc2c3ccccc3n(CCc3ccccc3)c2n1 | -163% (inactive)
CC(C)(C)n1nc2c(c1NC(=O)COc1ccc(Cl)cc1)CSC2 | 25.3% (inactive)
COc1cccc(N2CCN(Cc3nc(N)nc(Nc4ccccc4OC)n3)CC2)c1 | 17.2% (inactive)
Cc1cc(C)cc(NC(=O)N2CCC(c3nc4ccccc4o3)CC2)c1 | 18.7% (inactive)
O=C1CCC(=O)N1OCCCCOc1ccccc1 | 18% (inactive)

Compound | inhibition
Cc1cc(C)c2c(=O)[nH]c(=O)n(Cc3ccccc3)c2n1 | 27.4% (inactive)
Cc1ccc(CNC(=O)C2CCCN(S(=O)(=O)c3cccnc3)C2)cc1 (configuration not stated) | -7.01% (inactive)
COc1ccccc1OC(=O)c1ccc(SC)cc1OC | 2.42% (inactive)
COc1ccccc1OC(=O)c1ccc2nsnc2c1 | 99.7% (active)
CCCCCCNC(=O)Cc1c(O)c2ccccc2[nH]c1=O | 16.8% (inactive)
CCCOc1nc(N)c(C#N)c(-c2ccccc2F)c1C#N | 14% (inactive)
CCOC(=O)c1cc(-c2ccc(Cl)s2)nc2c1c(C)nn2C | -18.9% (inactive)
COc1ccc(-n2c(SCC(=O)Nc3ccc(C(=O)O)cc3)nnc2-c2cccs2)cc1 | 6.83% (inactive)
COC(=O)c1nc2n(n1)C(c1ccc(OC)c(OC)c1)C(C(=O)OC1CCCCC1)=C(C)N2 (configuration not stated) | 12.6% (inactive)
O=C(NC12CC3CC(CC(C3)C1)C2)C1CCCN1C(=O)NC1CCCCC1 (configuration not stated) | 28.4% (inactive)
O=C(Nc1cccc(C(F)(F)F)c1)c1cccnc1N1CCCC1 | 28.2% (inactive)
COCCn1c(SCC(=O)Nc2nnc(C)s2)nnc1-c1ccncc1 | -2.25% (inactive)
Cc1noc(C)c1S(=O)(=O)NCCN1CCN(c2ccccc2)CC1 | 20.2% (inactive)
c1ccc(OCCOc2ncnc3sccc23)cc1 | -65.8% (inactive)
CC(c1nnc(SCC(=O)Nc2sccc2C#N)n1-c1ccc(Cl)cc1)N(C)C (configuration not stated) | 25.1% (inactive)
CNC(=O)c1ccccc1NC(=O)c1c(O)c2c([nH]c1=O)CCCC2 | 16.9% (inactive)
O=C(C1CCC1)N1CCc2cc(S(=O)(=O)Nc3ccc4c(c3)OCO4)ccc21 | 13.6% (inactive)
Cc1c(C(=O)OC(C)C)[nH]c2c1C(=O)CCC2 | -50.8% (inactive)
Cc1nc(-c2cnn(-c3ccccc3)c2)c2cc(C)oc2n1 | -22.9% (inactive)
COc1ccc(OC(C)C(=O)N2CC(C)OC(C)C2)cc1 (configuration not stated) | 30.8% (inactive)
